Laboratory results from PubChem BioAssay (Tox21).
Inconclusive results are not listed. Activity calls are given as the source filed them. Calls follow the shape of the dose curve; as a rule, active = well fitted cell-killing curve with a large enough effect in the repeat runs; inconclusive = weak or mixed curves; inactive = no such curve, though single readings can be large or run the other way.
% is scaled to controls: 0 for no effect and ±100 for the full control effect.

Experiment: qHTS assay to identify small molecule antagonists of the androgen receptor (AR) signaling pathway - cell viability counter screen (AID 743033; also: nearly all actives have a fitted effect of over 45% in size)
Conditions: AR-bla HEK293 viability, CellTiter-Glo luminescence, 16 h; series mostly up to 58.5 µM; activity change, negative = cytotoxicity: at the top concentration
Description: National Center for Advancing Translational Sciences [NCATS]
NIH Chemical Genomics Center [NCGC]
U.S. Environmental Protection Agency [EPA]
National Institutes of Environmental Health Sciences [NIEHS]
National Toxicology Program [NTP]
U.S. Food and Drug Administration [FDA]
Androgen receptor (AR), a nuclear hormone receptor, plays a critical role in AR-dependent prostate cancer and other androgen related diseases. Endocrine disrupting chemicals (EDCs) and their interactions with steroid hormone receptors like AR may cause disruption of normal endocrine function as well as interfere with metabolic homeostasis, reproduction, developmental and behavioral functions. To identify the compounds that inhibit AR signaling, GeneBLAzer AR-UAS-bla-GripTite cell line (Invitrogen, Carlsbad, CA, USA) containing a beta-lactamase reporter gene under control of an Upstream Activator Sequence (UAS) stably integrated into HEK293 cells was used to screen the Tox21 10K compound library. The cytotoxicity of the Tox21 compound library against the AR-bla cell line was tested in parallel by measuring the cell viability using CellTiter-Glo assay in the same wells.
Tox21 Assay Protocol Summary:
AR-bla cells were dispensed at 2,000 cells/5 uL of assay medium per well into black wall/clear-bottom 1536-well plates using a Multidrop Combi (ThermoFisher Scientific, Waltham, MA) dispenser. After the assay plates were incubated at a 37C and 5% CO2 for 4 hr, 23 nL of compounds dissolved in DMSO, positive controls or DMSO only was transferred to the assay plate by a Pintool station (Kalypsys, San Diego, CA), followed by addition of 1 uL of agonist (R1881) in culture medium using a Bioraptr Flying Reagent Dispenser (FRD) workstation (Beckman Coulter, Indianapolis, IN, USA). The plates were incubated at a 37C and 5% CO2 for 16 h. After 1 uL of LiveBLAzerTM B/G FRET substrate was added using a Bioraptr FRD, the plates were incubated at room temperature for 2 h and fluorescence intensity was measured by an Envision plate reader (PerkinElmer, Shelton, CT). For cell viability readout that measures cytotoxicity, 4 ul/well of CellTiter-Glo reagent was added into the assay plates using a Bioraptr FRD. After 30 min incubation at room temperature, the luminescence intensity in the plates was measured using a ViewLux (PerkinElmer) plate reader.
In the case of `OC1OCCOC1O` (stereo not given), the “activity change, negative = cytotoxicity” value is reported as -0.174% (inactive).
With `Cc1ccc(C(C)NC(=O)[C@@H](NC(=O)OC(C)C)C(C)C)cc1` (stereo not given in full) the “activity change, negative = cytotoxicity” value was 0.216% (inactive).
In the case of `Cc1ccc(C(=O)O)cc1[N+](=O)[O-]`, the “activity change, negative = cytotoxicity” value is reported as -15.3% (inactive).
With `O=C1CCC(=O)N1Cl` the “activity change, negative = cytotoxicity” value was -2.13% (inactive).
For `CC(=O)CCC1=C(C)CCCC1(C)C`, the “activity change, negative = cytotoxicity” value was -1.67% (inactive).
With `OCC(O)CN1CCN(c2ccccc2)CC1` (stereo not given) the “activity change, negative = cytotoxicity” value was 2.24% (inactive).
With `COc1ccc(CCO)cc1` the “activity change, negative = cytotoxicity” value was 3.29% (inactive).
For `C=C(C)[C@@H]1CC=C(C)C(=O)C1`, the “activity change, negative = cytotoxicity” value was 0.721% (inactive).
For `CCCCCc1cccc(=O)o1`, the “activity change, negative = cytotoxicity” value was 2.9% (inactive).
In the case of `CCC/C=C(\C=O)CC`, the “activity change, negative = cytotoxicity” value is reported as 0.4% (inactive).
With `CC1(C)Oc2ccc(C#N)cc2[C@@H](N2CCCC2=O)[C@@H]1O` the outcome was “inactive”.
In the case of `CC(C)Nc1ccccc1`, the “activity change, negative = cytotoxicity” value is reported as 5.14% (inactive).
In the case of `Cc1cc(C)c(C(=O)O)c(C)c1`, the “activity change, negative = cytotoxicity” value is reported as -5.14% (inactive).
With `Cc1ccc2c(c1)C(=O)c1ccccc1C2=O` the “activity change, negative = cytotoxicity” value was -2.29% (inactive).
For `O=Cc1cc2ccccc2o1`, the “activity change, negative = cytotoxicity” value was -2.15% (inactive).
In the case of `CC(=O)OC1CCCCC1C(C)(C)C` (stereo not given), the “activity change, negative = cytotoxicity” value is reported as 2.29% (inactive).
In the case of `CC(C)OC(=O)OCOP(=O)(CO[C@H](C)Cn1cnc2c(N)ncnc21)OCOC(=O)OC(C)C`, the outcome is reported as “inactive”.
In the case of `CCC(C)C(C)=O` (stereo not given), the “activity change, negative = cytotoxicity” value is reported as 0.246% (inactive).
For `CO/N=C(/C(=O)N[C@@H]1C(=O)N2C(C(=O)[O-])=C(C[n+]3ccn4ncccc43)CS[C@H]12)c1nsc(N)n1`, the outcome was “inactive”.
With `COC(=O)CCCCC(=O)O` the “activity change, negative = cytotoxicity” value was 0.538% (inactive).
In the case of `CC1OCCC1=O` (stereo not given), the “activity change, negative = cytotoxicity” value is reported as 6.08% (inactive).
For `C[C@@H](O)C(=O)O`, the “activity change, negative = cytotoxicity” value was 0.838% [at 78.9 µM] (inactive).
In the case of `CC(C)NCC(O)c1ccc2ccccc2c1` (stereo not given), the “activity change, negative = cytotoxicity” value is reported as -20.8% (inactive).
For `Cc1ncc([N+](=O)[O-])n1CC(C)O` (stereo not given), the “activity change, negative = cytotoxicity” value was 17% (inactive).
In the case of `O=C(O)CSCC(=O)NC1CCSC1=O` (stereo not given), the “activity change, negative = cytotoxicity” value is reported as 4.08% (inactive).
With `O=C=NCC1CCCC(CN=C=O)C1` (stereo not given) the “activity change, negative = cytotoxicity” value was -2.18% (inactive).
For `CC(O)COC(C)(C)C` (stereo not given), the “activity change, negative = cytotoxicity” value was 6.22% (inactive).
In the case of `OCCN1CCOCC1`, the “activity change, negative = cytotoxicity” value is reported as 3.93% (inactive).
For `C[Si]1(C)O[Si](C)(C)O[Si](C)(C)O[Si](C)(C)O[Si](C)(C)O1`, the “activity change, negative = cytotoxicity” value was 5.41% (inactive).
In the case of `CO[Si](CCCn1c(=O)n(CCC[Si](OC)(OC)OC)c(=O)n(CCC[Si](OC)(OC)OC)c1=O)(OC)OC`, the “activity change, negative = cytotoxicity” value is reported as 4.89% (inactive).
With `CCOC(=O)CC1(C)OCC(C)O1` (stereo not given) the “activity change, negative = cytotoxicity” value was 1.44% (inactive).
With `C=C(C)[C@@H]1CC=C(C)CC1` the “activity change, negative = cytotoxicity” value was 1.01% (inactive).
In the case of `CC1CC(=O)CC(C)(C)C1` (stereo not given), the “activity change, negative = cytotoxicity” value is reported as 2.22% (inactive).
For `O/N=C/C=N/O`, the “activity change, negative = cytotoxicity” value was 4.86% (inactive).
In the case of `CC(=O)Nc1ccc(OC(=O)c2ccccc2OC(C)=O)cc1`, the “activity change, negative = cytotoxicity” value is reported as 3.02% (inactive).
With `O=[N+]([O-])c1c(Cl)cc(Cl)cc1Cl` the “activity change, negative = cytotoxicity” value was 1.44% (inactive).
In the case of `CCc1occc(=O)c1O`, the “activity change, negative = cytotoxicity” value is reported as 3.87% (inactive).
With `CC(S)C(C)S` (stereo not given) the “activity change, negative = cytotoxicity” value was 10.3% [at 78.9 µM] (inactive).
With `CCCCCCC1(C)CCC(=O)O1` (stereo not given) the “activity change, negative = cytotoxicity” value was 15.4% (inactive).
For `CC1=C(O)C(=O)C(C)O1` (stereo not given), the “activity change, negative = cytotoxicity” value was 4.98% [at 78.9 µM] (inactive).
